About 1,400 (0.42%) of roughly 330,000 compounds were called active. The sample as a whole holds a higher share of actives than the screen did. Unmarked numbers belong to inactive results.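 Rule for the calls: active = inhibition above its plate's threshold, mean inhibition of all tested compounds on the plate plus 3 SD (cut at about 37% in these data); inactive = the rest.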
These compounds were tested against Orexin/Hypocretin receptor type 1 (Homo sapiens) (UniProt O43613) (assay: OX1R (HCRTR1) antagonists, primary screen, fluorescence, CHO/OX1R cells, Fluo-8 calcium, orexin A (AID 434989;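 note: 0% = orexin A challenge wells and 100% = SB-334867-A antagonist wells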)). Conditions: Fluo-8 calcium fluorescence, at 5 µM, active compounds read high.
Chain of Orexin/Hypocretin receptor type 1 (Homo sapiens) (O43613 whole entry, looked up): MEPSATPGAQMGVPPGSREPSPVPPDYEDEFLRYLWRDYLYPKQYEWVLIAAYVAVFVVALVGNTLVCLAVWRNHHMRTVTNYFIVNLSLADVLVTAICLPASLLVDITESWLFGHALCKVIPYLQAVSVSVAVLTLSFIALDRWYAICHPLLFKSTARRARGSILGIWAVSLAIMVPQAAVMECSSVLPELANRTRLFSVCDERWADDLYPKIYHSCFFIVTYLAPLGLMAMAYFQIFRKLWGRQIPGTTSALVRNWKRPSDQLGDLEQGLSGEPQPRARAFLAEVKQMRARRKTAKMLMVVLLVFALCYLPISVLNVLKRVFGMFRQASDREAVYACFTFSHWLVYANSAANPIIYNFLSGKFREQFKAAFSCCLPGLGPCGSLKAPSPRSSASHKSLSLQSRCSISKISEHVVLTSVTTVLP

**Q.** With COc1ccc(S(=O)(=O)N2CCCCCC2)cc1NC(=O)Cc1ccc(OC)c(OC)c1 as the compound, how does the inhibition read?
**A.** -23.5%

**Q.** COc1ccccc1CNC(=O)C1CCCN(S(=O)(=O)c2cccc3cccnc23)C1 (stereo not given) was tested. Which inhibition did it give?
**A.** 79.2% (active)

**Q.** For Cc1ccc(NC(=O)OCc2cncs2)cc1, which inhibition is on record?
**A.** -7.33%

**Q.** CC(C)N(C(=O)[C@H]1C[C@H](CC(=O)NCCC2=CCCCC2)C(=O)N2CCc3c([nH]c4cc(CCC(=O)N(C)C)ccc34)[C@]12C)C(C)C was tested. Which inhibition did it give?
**A.** -35.9%

**Q.** COc1ccc(CNC(=O)C[C@H]2C[C@H](C(=O)N3CCOCC3)[C@@]3(C)c4[nH]c5cc(CCC(=O)N(C)C)ccc5c4CCN3C2=O)cc1OC was tested. Which inhibition did it give?
**A.** -8.18%

**Q.** For c1ccc(-c2cc(-c3ccccc3)[nH]n2)cc1, which inhibition is on record?
**A.** -9.86%

**Q.** Cc1cc(OCCCC(=O)NCCN2C(=O)S/C(=C\c3cccnc3)C2=O)ccc1Cl was tested. Which inhibition did it give?
**A.** 94.3% (active)

**Q.** With O=C(O)c1ccccc1CSc1nc2ccccc2s1 as the compound, how does the inhibition read?
**A.** -10.9%

**Q.** How did the inhibition turn out when CCNC(=S)N1CCN(S(=O)(=O)c2ccc(Cl)s2)CC1 was run?
**A.** -8.33%

**Q.** Which inhibition does the source give for COc1ccc(NC(=O)C2CCCN(S(=O)(=O)c3cccc4cccnc34)C2)cc1 (stereo not given) here?
**A.** -34.5%

**Q.** COC(=O)[C@@]1(C)[C@H]2C(=O)N(Cc3ccccc3)C(=O)[C@H]2[C@H]2CN=C(SCC3CC3)N21 was tested. Which inhibition did it give?
**A.** -26.2%

**Q.** With O=C(Cc1ccc(Cl)c(Cl)c1)Nc1ccc(SC(F)F)cc1 as the compound, how does the inhibition read?
**A.** -12.3%

**Q.** COc1ccc(/C=N/NC(=O)c2ccc3c(c2)OCCO3)c(OC)c1 was tested. Which inhibition did it give?
**A.** -14.1%

**Q.** For COc1cc(OC)cc(C(=O)N[C@H](C(=O)OCC(=O)NC(C)c2ccccc2)C(C)C)c1 (stereo not given in full), which inhibition is on record?
**A.** 59% (active)

**Q.** With O=C(NC(Cc1c[nH]c2ccccc12)C(=O)N/N=C/c1ccc(Br)cc1)c1cccs1 (stereo not given) as the compound, how does the inhibition read?
**A.** 52.5% (active)

**Q.** With CCc1ccccc1NC(=O)c1ccc2snnc2c1 as the compound, how does the inhibition read?
**A.** -1.72%

**Q.** With CN(C)C(=O)CCc1ccc2c3c([nH]c2c1)[C@]1(C)[C@@H](C(=O)N2CCOCC2)C[C@H](CC(=O)NCCc2ccccn2)C(=O)N1CC3 as the compound, how does the inhibition read?
**A.** -9.61%

**Q.** CC(=O)c1ccc(NC(=S)NC(=O)CC(C)C)cc1 was tested. Which inhibition did it give?
**A.** 3.22%

**Q.** How did the inhibition turn out when NC(N)=N/N=C/c1ccc(OCc2ccc(Cl)cc2Cl)cc1 was run?
**A.** 60% (active)

**Q.** Which inhibition does the source give for Cn1c(N)c(C(=O)COC(=O)c2cccc(S(=O)(=O)N3CCOCC3)c2)c(=O)n(C)c1=O here?
**A.** -27.4%

**Q.** With Cc1ccc(S(=O)(=O)N2[C@@H](c3cccc4ccccc34)C(C(=O)O)=C[C@H]2C(C)(C)C)cc1 as the compound, how does the inhibition read?
**A.** -3.21%

**Q.** CC1=C/C(=N\OS(=O)(=O)c2ccccc2)C=CC1=O was tested. Which inhibition did it give?
**A.** 50.8% (active)

**Q.** For CCCSc1ccc([C@H]2N[C@@](Cc3ccccc3)(C(=O)OC)[C@H]3C(=O)N(C)C(=O)[C@@H]23)cc1, which inhibition is on record?
**A.** -27.9%

**Q.** How did the inhibition turn out when CC(=O)c1c(C)[nH]c(C(=O)COC(=O)c2cccs2)c1C was run?
**A.** -11.4%

**Q.** How did the inhibition turn out when C#CCOCCOCCOCCNc1nc(N2CCN(C(=O)[C@H](CO)n3cc([C@@H](N)C(C)C)nn3)CC2)nc(N2CCN(C(=O)[C@H](CCC(=O)O)n3cc([C@@H](N)[C@H](C)CC)nn3)CC2)n1 was run?
**A.** 0.47%

**Q.** For Cc1cc(-c2ccc(C)c(S(=O)(=O)Nc3ccc(S(N)(=O)=O)cc3)c2)on1, which inhibition is on record?
**A.** 15.6%

**Q.** How did the inhibition turn out when COc1ccc2[nH]c3c(c2c1)CCN1C(=O)C(CC(=O)NCc2cccc(C(F)(F)F)c2)C[C@H](C(=O)N2CCOCC2)[C@@]31C (stereo not given in full) was run?
**A.** -21.4%

**Q.** COC(=O)c1ccc(/C=C/c2c(-c3ccc(OC)cc3)sc3ccccc23)cc1 was tested. Which inhibition did it give?
**A.** -6.38%

**Q.** How did the inhibition turn out when CCOc1ccccc1Nc1nnc(SCC(=O)NCC2CCCO2)s1 (stereo not given) was run?
**A.** -22.1%

**Q.** Which inhibition does the source give for COc1ccc(CN2C(CC(=O)Nc3cccnc3)c3ccc(C(F)(F)F)cc3S2(=O)=O)cc1 (stereo not given) here?
**A.** -16.2%

**Q.** With C/C(N)=C(/C#N)C(=O)COC(=O)c1cc(-c2ccc(C)cc2)nc2ccccc12 as the compound, how does the inhibition read?
**A.** 47.2% (active)

**Q.** How did the inhibition turn out when CC(C)(C)OC(=O)C1=C(CO)CS[C@@H]2[C@H](NC(=O)Cc3ccccc3)C(=O)N12 was run?
**A.** 1.11%

**Q.** CCc1ccccc1OCC(=O)Nc1ccc(C)c(S(=O)(=O)N2CCCCCC2)c1 was tested. Which inhibition did it give?
**A.** 71.1% (active)

**Q.** Cc1nn(-c2ccccc2)nc1C(=O)OCC(=O)N1CCCCC1C (stereo not given) was tested. Which inhibition did it give?
**A.** -14.9%

**Q.** How did the inhibition turn out when CCC(C(=O)OCC(=O)Nc1ccc(C(=O)Nc2ccc(OC)cc2)cc1)c1ccccc1 (stereo not given) was run?
**A.** -0.08%

**Q.** With O=C(NC(Cc1ccccc1)C(=O)N1CCCC(C(F)(F)F)C1)c1ccccc1 (stereo not given) as the compound, how does the inhibition read?
**A.** -34.6%

**Q.** Which inhibition does the source give for Cc1cc(-c2ccc(C)c(S(=O)(=O)NC(C)Cc3ccco3)c2)on1 (stereo not given) here?
**A.** 59.1% (active)

**Q.** How did the inhibition turn out when CC(=O)N/C(=C/c1ccc(Cl)cc1)C(=O)NCCc1c[nH]c2ccccc12 was run?
**A.** -8.41%

**Q.** With COc1ccc(-c2sc3ccc(OC)cc3c2C#Cc2ccccn2)cc1 as the compound, how does the inhibition read?
**A.** -20.1%

**Q.** Cc1ccc(NC(=O)C2CCCN2S(=O)(=O)c2cccc3cccnc23)c(C)c1 (stereo not given) was tested. Which inhibition did it give?
**A.** -30.7%
